Measured values reported in PubChem BioAssay (Tox21).
Inconclusive results are not listed. Active and inactive are the calls of the source. Unless noted, calls follow the shape of the dose curve; as a rule, active = well fitted curve in the direction sought with a large enough effect in the repeat runs; inconclusive = weak or mixed curves; inactive = no such curve, though single readings can be large; an effect the other way counts as inactive or inconclusive.

How the values were obtained:
[1] = qHTS RealTime-Glo MT Cell Viability Assay in HEK293 cells - 0 hour (AID 1224880); also: top concentration of the series differs between compounds; nearly all actives have a fitted effect of over 45% in size
Outline: (§1)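 Luminescence readout at each listed time point; HEK293, 600 cells/well, RealTime-Glo MT reagent added with cells; compounds pinned (23 nL in DMSO) after 5 h at 37 C; continuous culture at 37 C.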

[2] = A CellTox Green Cytotoxicity Assay to monitor cytotoxicity in HEK293 cells - 32 hour (AID 1224881); also: nearly all actives have a fitted effect of over 40% in size
Outline: (§2)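 Read-out: fluorescence of a cell-impermeant cyanine dye staining DNA of dead cells, proportional to cytotoxicity. HEK293, 600 cells/well with reagent, compound (23 nL DMSO) added after 5 h; reads at 0, 8, 16, 24, 32, 40 h.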

[3] = A CellTox Green Cytotoxicity Assay to monitor cytotoxicity in HepG2 cells - 0 hour (AID 1224882); also: nearly all actives have a fitted effect of over 35% in size
Outline: (§3)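 HepG2, 600 cells/well premixed w/ CellTox Green; 5 h settle, 37 C/5% CO2; pintool cpd add (DMSO); 37 C, 40 h; fluorescence read at 0, 8, 16, 24, 32, 40 h.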

[4] = A CellTox Green Cytotoxicity Assay to monitor cytotoxicity in HepG2 cells - 32 hour (AID 1224883); also: nearly all actives have a fitted effect of over 50% in size
Outline: as §3

[5] = A CellTox Green Cytotoxicity Assay to monitor cytotoxicity in HEK293 cells - 8 hour (AID 1224884); also: nearly all actives have a fitted effect of over 35% in size
Outline: as §2

[6] = qHTS RealTime-Glo MT Cell Viability Assay in HepG2 cells - 16 hour (AID 1224885); also: nearly all actives have a fitted effect of over 50% in size
Outline: (§4)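 Tox21 10K library screened in qHTS format on HepG2 cells carrying RealTime-Glo reagents. Compounds were added after a 5 h preincubation, and the luminescent signal from continuous culture was measured repeatedly during 40 h treatment.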

[7] = qHTS RealTime-Glo MT Cell Viability Assay in HEK293 cells - 24 hour (AID 1224886); also: top concentration of the series differs between compounds; nearly all actives have a fitted effect of over 50% in size
Outline: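 Luminescence generated by NanoLuc from substrate produced by living HEK293 cells served as the viability signal. Each value reflects the reading at its stated time point during continuous 40 h compound exposure at 37 C.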

[8] = qHTS RealTime-Glo MT Cell Viability Assay in HEK293 cells - 8 hour (AID 1224887); also: top concentration of the series differs between compounds; nearly all actives have a fitted effect of over 50% in size
Outline: as §1

[9] = A CellTox Green Cytotoxicity Assay to monitor cytotoxicity in HEK293 cells - 16 hour (AID 1224888); also: nearly all actives have a fitted effect of over 35% in size
Outline: as §2

[10] = qHTS RealTime-Glo MT Cell Viability Assay in HepG2 cells - 0 hour (AID 1224889); also: nearly all actives have a fitted effect of over 50% in size
Outline: as §4

[11] = A CellTox Green Cytotoxicity Assay to monitor cytotoxicity in HepG2 cells - 8 hour (AID 1224890); also: nearly all actives have a fitted effect of over 45% in size
Outline: as §3

[12] = qHTS assay to identify small molecule antagonists of the estrogen receptor alpha (ER-alpha) signaling pathway using the BG1 cell line in the presence of 0.1 nM 17-beta-estradiol - cell viability counter screen (AID 1259241); also: nearly all actives have a fitted effect of over 40% in size
Outline: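 Cytotoxicity counter-screen: live-cell protease activity measured by fluorescence (30 min reagent step) in the same wells. Cells were VM7Luc4E2 with endogenous ER-alpha and ERE-driven luciferase, treated 22 hr at 37C alongside 0.1 nM 17beta-estradiol final.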

[13] = qHTS assay to identify small molecule antagonists of the androgen receptor (AR) signaling pathway using the MDA cell line in the presence of 0.5 nM R1881 - cell viability counter screen (AID 1259242); also: nearly all actives have a fitted effect of over 45% in size
Outline: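 Live-cell protease fluorescence, CellTiter-Fluor, 30 min at 37C. Cells: MDA-kb2, 3,000/well, preincubated 5 hr. Compounds plus 0.5 nM R1881 final, 16 hr, 37C, 0% CO2.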

[14] = qHTS assay to identify small molecule HDAC inhibitors (AID 1259364);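 also: wild-type HCT-116 cells with endogenous class I/II HDAC activity; top concentration of the series differs between compounds; nearly all actives have a fitted effect of over 45% in size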
Outline: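 HCT-116 (wild type), 1,500 cells/well, overnight; compound 2 hr 37C 5% CO2; HDAC-Glo I/II reagent 30 min RT; luminescence readout.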

[15] = qHTS assay to identify small molecule HDAC inhibitors - cell viability counter screen (AID 1259365)
Outline: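 CellTiter-Glo luminescence (30 min, room temperature) reported viability after a 2 h compound exposure at 37 C. Cells: wild-type HCT-116, 1,500 per well, seeded the night before.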

[16] = qHTS assay to identify small molecule agonists of the sonic hedgehog signaling (Shh) pathway - cell viability counter screen (AID 1259366); also: nearly all actives have a fitted effect of over 50% in size
Outline: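 Cytotoxicity counter screen: CellTiter-Fluor reagent added after 23 h compound exposure, then 1 h at 37C and fluorescence read. Cells were 3T3 Gli1-Luc, seeded 2,000 per well and dosed 4 h post-plating.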

[17] = qHTS assay to identify small molecule antagonists of the sonic hedgehog signaling (Shh) pathway - cell viability counter screen (AID 1259367); also: nearly all actives have a fitted effect of over 55% in size
Outline: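 CellTiter-Fluor signal in conditioned medium-stimulated 3T3 Gli1-Luc cells, 23 hr compound exposure, 37C.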

[18] = qHTS assay to identify small molecule phospholipidosis (PLD) inducers (AID 1259344; active = well fitted curve in the direction sought with a large enough effect; an effect the other way counts as inactive or inconclusive)
Outline: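 Accumulated phospholipid, stained red by LipidTOX during 24 h compound treatment of HepG2 cells at 37 C, is quantified from images as pit number and intensity, normalised per cell using Hoechst-stained nuclei.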

[19] = target: Estrogen receptor (Homo sapiens) (UniProt P03372); test: qHTS assay to identify small molecule antagonists of the estrogen receptor alpha (ER-alpha) signaling pathway using the BG1 cell line in the presence of 0.1 nM 17-beta-estradiol (AID 1259244); also: nearly all actives have a fitted effect of over 50% in size
Outline: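 Luminescence after ONE-Glo (30 min, room temperature) measured ERE-luciferase activity in VM7Luc4E2 cells treated 22 h with compound and 0.1 nM final 17beta-estradiol as stimulator.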

Measured: Potency

Estrogen receptor (Homo sapiens), sequence (P03372 whole entry, looked up): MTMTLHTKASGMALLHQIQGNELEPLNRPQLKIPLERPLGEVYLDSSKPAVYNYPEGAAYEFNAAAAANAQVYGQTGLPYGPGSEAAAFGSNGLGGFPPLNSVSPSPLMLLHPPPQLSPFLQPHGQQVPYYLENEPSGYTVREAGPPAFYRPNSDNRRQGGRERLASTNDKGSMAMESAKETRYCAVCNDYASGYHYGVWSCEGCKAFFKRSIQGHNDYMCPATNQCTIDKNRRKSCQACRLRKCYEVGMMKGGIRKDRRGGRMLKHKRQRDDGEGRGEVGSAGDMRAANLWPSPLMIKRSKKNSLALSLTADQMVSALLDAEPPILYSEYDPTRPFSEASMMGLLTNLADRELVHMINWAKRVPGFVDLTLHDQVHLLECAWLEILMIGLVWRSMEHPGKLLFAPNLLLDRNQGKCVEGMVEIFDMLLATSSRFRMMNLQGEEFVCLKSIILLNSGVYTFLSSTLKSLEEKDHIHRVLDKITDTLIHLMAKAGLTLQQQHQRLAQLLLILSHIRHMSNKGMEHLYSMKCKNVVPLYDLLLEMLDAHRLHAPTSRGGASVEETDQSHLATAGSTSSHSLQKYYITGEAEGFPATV

O=C1OC(=O)c2c(Br)c(Br)c(Br)c(Br)c21
not listed: [18] | [19]
inactive: all other assays above

CC1=C2[C@@H]([C@H](C)CC[C@H]2/C=C(\C)C(=O)O)[C@H](O)C1
not listed: [18] | [19]
inactive: all other assays above

CC(=O)OCC1=C(C(=O)O)N2C(=O)[C@@H](NC(=O)CSc3ccncc3)[C@H]2SC1
not listed: [18] | [19]
inactive: all other assays above

O=C(O)CN1C(=O)c2cccc3cccc(c23)C1=O
not listed: [19]
inactive: all other assays above

CCCCCCCCCCCCCCCCCC(=O)OCC(CC)CCCC (centres undefined)
not listed: [18] | [19]
inactive: all other assays above

O=C(NC(Cc1cc(=O)[nH]c2ccccc12)C(=O)O)c1ccc(Cl)cc1 (centres undefined)
not listed: [18] | [19]
inactive: all other assays above

CC(C)(O)CCc1ccccc1
not listed: [14] | [17] | [18]
inactive: all other assays above

CCC1CCC(CCC(=O)O)C1 (centres undefined)
not listed: [14] | [18] | [19]
inactive: all other assays above

CCCCCC
not listed: [14] | [18] | [19]
inactive: all other assays above

O=C1OC[C@H](Cc2cccc(O)c2)[C@H]1Cc1cccc(O)c1
not listed: [18] | [19]
inactive: all other assays above

C1CCCCC1
not listed: [17] | [18] | [19]
inactive: all other assays above

Cc1cccc2sc(N)nc12
not listed: [14] | [18]
inactive: all other assays above

CC(C)(C(=O)c1cccnc1)c1cccnc1
not listed: [19]
inactive: all other assays above

Cc1ccc(NC(=O)N(C)C)cc1NC(=O)N(C)C
not listed: [14] | [17] | [18] | [19]
inactive: all other assays above
